Bioassay records: PubChem, University of Kansas High Throughput Screening Laboratory
The sample as a whole holds a higher share of hits than the screen did.
mHTT CaM bind – mutant huntingtin-calmodulin interaction inhibitors – biochemical, AlphaScreen, primary screen; P42858; inhibition, % at 15 µM; AlphaScreen His-mHTT/GST-CaM binding, luminescence; 190,000 compounds, 3.6% hits; AID 1671202, 2021
Pf apPOL block – Pf-apPOL inhibitors, biochemical, fluorescence; inhibition, % at 10 µM; Plasmodium falciparum apicoplast DNA polymerase (apPOL); Recombinant Pf-apPOL, molecular beacon fluorescence, 1.5 h; 210,000 compounds, 0.25% hits; AID 1794808, 2022
Of the large screens only hits and unclear results are named; the others gave an inactive call. Cut-off read from the data, not from the text of the source: active = inhibition above about 50%; inactive = the rest.

Cc1oc(C2CCN(C(=O)c3ccc(C(C)(C)C)cc3)CC2)nc1C(=O)N1CCCCC1	none
N=C1NC(=O)/C(=C/c2ccc(Cl)cc2Cl)S1	Pf apPOL block 56
COc1ccc(C2CC(c3ccc(Cl)c(Cl)c3)Nc3nc(N)nn32)cc1OC (configuration not stated)	none
COc1cc(C=Nc2cccc3c(=O)[nH][nH]c(=O)c23)c([N+](=O)[O-])cc1OC	none
COc1ccc(C(=O)N2CCCC2c2cc(C(C)C)no2)cc1OC (configuration not stated)	none
COc1cccc(C2CC(c3ccccc3Cl)n3nc(N)nc3N2)c1 (configuration not stated)	none
Cc1ccc(C2=NC3(CCN(C)CC3)NC(c3cc(Br)ccc3O)C2)cc1 (configuration not stated)	none
CSc1cccc(NC(=O)N2CCC(N3CCN(Cc4ccc(C)cc4)C3=O)CC2)c1	none
COc1ccccc1C1SCCN1C(=O)Nc1ccc(Cl)c(Cl)c1 (configuration not stated)	mHTT CaM bind 97.0
O=C1NC(c2cccc(F)c2)Nc2sc3c(c21)CCC3 (configuration not stated)	none
COc1ccccc1Nc1nc(-c2sc(C)nc2C)cs1	none
CCCn1cnnc1C1CCCCN1C(=O)CCc1ccccc1OC (configuration not stated)	none
CC1CCCC(NC(=O)CCSCc2ccccc2Cl)C1C (configuration not stated)	none
Cc1ccc(NC(=O)N2CC3CCCN3c3ccccc32)cc1C (configuration not stated)	mHTT CaM bind 84
Cn1c2c(c(SCc3ccc(Cl)cc3)nc1=O)CCC2	none
Cc1nnc(NC(=O)c2ccc(S(=O)(=O)N(CC(C)C)CC(C)C)cc2)o1	mHTT CaM bind 51
CCCCC(=O)N1C/C=C\C(c2ccc(OC)cc2)N(Cc2ccc(F)cc2)C(=O)[C@@H]1Cc1ccccc1 (some centres not stated)	none
NCCc1c(-c2cccs2)[nH]c2ccccc12	mHTT CaM bind 88
O=C(O)c1ccccc1-c1ccc(/C=C/c2cc(C(F)(F)F)[nH]c(=O)n2)o1	none
COc1cc(C(=O)Nc2ccc(NC(=O)c3ccccc3)cc2)cc(OC)c1OC	none
O=C(CN1C(=O)C(c2ccccc2)=NC12CCCCC2)Nc1ccc(F)cc1	none
Cc1nn(-c2ccccc2)c2nc(N3CCC(NC(=O)c4ccco4)CC3)sc12	none
COc1ccc(-c2ccoc2)cc1[C@H]1[C@H]2C=CC[C@@H](C)[C@@H]2C(=O)N1Cc1ccccc1	mHTT CaM bind 86
Cc1nc2nc(SCC(=O)NCc3ccccc3)nn2c(C)c1Cc1ccccc1	none
C=CCn1c(=O)c(C(=O)Nc2ccccc2)c(O)c2ccccc21	none
O=C(Cc1cccs1)N1CCCC(c2ccnc(Nc3ccc(F)cc3)n2)C1 (configuration not stated)	mHTT CaM bind 53
CC(C)n1c(=O)c(NCc2cccc(F)c2)nc2ccncc21	none
Cc1ccc(NC(=O)N2CC3CC2CC3NC(=O)c2ccccc2)c(C)c1 (configuration not stated)	none
COc1cccc(CNc2cccc3cccnc23)c1O	mHTT CaM bind 54
COc1ccc(C=C2Oc3cc(OCC(=O)c4ccc(OC)cc4)ccc3C2=O)cc1	none
CCc1ccc(CNC(=O)C2CCN(c3cncnc3N3CCN(C)CC3)CC2)cc1	none
CC(C(=O)O)c1cccc(C(=O)c2ccccc2)c1 (configuration not stated)	none (no result: mHTT CaM bind)
O=C1CSC(c2cn(-c3ccccc3)nc2-c2cc3ccccc3oc2=O)N1Cc1ccco1 (configuration not stated)	none
Cc1ccc(-n2cc(C3CCN(C(=O)c4ccc(N(C)C)cc4)CC3)cn2)cc1	mHTT CaM bind 63
Cc1ccc(C)c(Cc2c(C)nc3c(C(=O)NC4CCCCC4)cnn3c2C)c1	none
N#Cc1c(N)nc(SCC(=O)c2ccccc2)c(C#N)c1-c1ccc(O)cc1	mHTT CaM bind 62.0
CC(C)(C)c1ccc(-c2nc(CSc3ccc(Cl)cc3)no2)s1	none (no result: mHTT CaM bind)
c1cc(-c2n[nH]c(C3CCCN(Cc4ccc5cc[nH]c5c4)C3)n2)ccn1 (configuration not stated)	mHTT CaM bind 53
COC(=O)c1ccc(C=C2Oc3c(ccc(O)c3CN3CCCCC3C)C2=O)cc1 (configuration not stated)	mHTT CaM bind 52
CCNc1cc(N2CCC(CCC(=O)NCc3cc(F)cc(F)c3)CC2)ncn1	none
Oc1ccc(Br)cc1/C=N/n1cnnc1	none (no result: Pf apPOL block)
N#C/C(=C\Nc1ccc([N+](=O)[O-])cc1)c1nc(-c2ccc3c(c2)OCO3)cs1	none
O=c1c(Cl)c(N2CCCC2)cnn1Cc1ccccc1	none
N#CC1=C(N)OC2=C(C(=O)CCC2)C1c1cc([N+](=O)[O-])cs1 (configuration not stated)	none
CCOc1ccc(S(=O)(=O)Nc2ccc(OC)c(Cl)c2)c2cccnc12	none
CC1=CC(c2ccc(Cl)cc2)n2nc(NC(=O)c3ccccc3)nc2N1 (configuration not stated)	none
Nn1cnn2c(SCC(=O)Nc3ccccn3)nnc12	none
CN(CC(=O)Nc1cccc(F)c1)S(=O)(=O)c1ccc2[nH]c3c(c2c1)CCCC3	none
O=C(Nc1ccc(Cl)c(Cl)c1)c1cc(S(=O)(=O)NCc2ccco2)ccc1F	mHTT CaM bind 100
Cn1nc(C(=O)NCc2ccc(Cl)cc2)c2c1CCN(C(=O)c1c(F)cccc1F)C2	mHTT CaM bind 58
